# Data reported in PubChem BioAssay AID504700 (The Scripps Research Institute Molecular Screening Center, 2011).
# Hit rate of the full screen: of about 340,000 compounds, about 270 (0.079%) were called active.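 The calls were made as follows: active = activation above a cutoff set at the mean over all compounds plus 3 SD (cut at about 18% in these data); inactive = the rest.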 Shown is part of a subset that was picked to be rich in actives.
# Molecular target: cAMP-dependent protein kinase catalytic subunit beta (Homo sapiens) + cAMP-dependent protein kinase type II-beta regulatory subunit (Homo sapiens) (UniProt P22694+P31323)
# Assay: activators of PKA-R2B holoenzyme, primary screen, biochemical, fluorescence polarization, Cy5-IP20, human (AID 504700);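 also: higher means more holoenzyme dissociation and a rise in polarization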
# Details: PKA-R2B holoenzyme dissociation, at 11.4 µM, hits give high values, 0% DMSO only, 100% 113 µM cGMP, R2B truncated from residue 108, S112A mutant
# cAMP-dependent protein kinase catalytic subunit beta (Homo sapiens) + cAMP-dependent protein kinase type II-beta regulatory subunit (Homo sapiens), sequence (P31323 whole entry, looked up, other chains not shown): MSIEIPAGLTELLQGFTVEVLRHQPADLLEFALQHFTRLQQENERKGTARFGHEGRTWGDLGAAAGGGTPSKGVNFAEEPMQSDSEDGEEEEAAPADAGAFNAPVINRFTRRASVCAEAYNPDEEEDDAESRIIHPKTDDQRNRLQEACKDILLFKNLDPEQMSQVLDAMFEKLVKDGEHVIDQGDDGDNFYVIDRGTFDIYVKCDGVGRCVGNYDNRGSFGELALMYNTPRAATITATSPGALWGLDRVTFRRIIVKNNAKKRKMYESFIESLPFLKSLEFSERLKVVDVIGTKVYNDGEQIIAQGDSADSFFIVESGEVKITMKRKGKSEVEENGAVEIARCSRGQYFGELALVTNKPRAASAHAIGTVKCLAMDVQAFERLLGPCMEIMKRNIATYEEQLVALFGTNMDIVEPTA
row,Compound,activation
1,O=C(CCc1ccc(O)cc1)NN=Cc1cc(Br)ccc1O,-5.67% (inactive)
2,Cc1ccn2c(-c3csc(Nc4ccc(C(=O)O)cc4)n3)c(C)nc2c1,-9.54% (inactive)
3,COc1cc2c(=O)n(C)c3ccccc3c2cc1OC,-7.59% (inactive)
4,N#CC1(Nc2ccc3c4c(cccc24)CC3)CCCCC1,-2.43% (inactive)
5,C[C@@H]1CN([C@@H](C)CO)S(=O)(=O)c2ccc(C#Cc3cccc(F)c3)cc2O[C@H]1CN(C)S(=O)(=O)c1cn(C)cn1,7.01% (inactive)
6,COc1cc2nnn(-c3ccncc3)c2cc1OC,5.36% (inactive)
7,C[C@@H]1CN([C@@H](C)CO)C(=O)CCCn2nncc2CO[C@@H]1CN(C)S(=O)(=O)c1ccc(-c2ccccc2)cc1,8.61% (inactive)
8,Cn1c(=O)cc(OCCCC(=O)N2CCN(Cc3ccc4c(c3)OCO4)CC2)c2ccccc21,-7.18% (inactive)
9,C[C@H]1Cn2cnc(C(=O)N[C@@H](Cc3c[nH]c4ccccc34)C(=O)OC(C)(C)C)c2C(=O)N1,-2.27% (inactive)
10,COc1ccc(CC(NC(C)=O)C(=O)NC2CCN(C(=O)c3ccc(OC)c(OC)c3)CC2)cc1OC (stereo not drawn),-5.58% (inactive)
11,C[C@H]1CN([C@@H](C)CO)C(=O)CCCn2cc(nn2)CO[C@@H]1CN(C)S(=O)(=O)c1ccc(-c2ccccc2)cc1,-2.02% (inactive)
12,O=C(c1ncn2c1c(=O)[nH]c1ccccc12)N1CCc2ccccc2C1,0.26% (inactive)
13,C[C@@H]1CN([C@@H](C)CO)C(=O)CCCn2nncc2CO[C@H]1CN(C)C(=O)Nc1ccc(C(F)(F)F)cc1,-17.1% (inactive)
14,Cc1cc(C)c2cc(C#N)c(N3CCNCC3)nc2c1,5.23% (inactive)
15,Cc1sc2ncnc(SCC(=O)NC3CCS(=O)(=O)C3)c2c1C (stereo not drawn),-9.19% (inactive)
16,COc1ccc(CC(NC(C)=O)C(=O)NC2CCN(C(=O)c3ccc(Cl)cc3)CC2)cc1 (stereo not drawn),19.4% (active)
17,COc1ccccc1-n1c(SCC(=O)Nc2ccc(Cl)cc2)nc(O)c(Cc2ccccc2)c1=O,0.18% (inactive)
18,C[C@@H]1CN([C@H](C)CO)C(=O)CCCn2nncc2CO[C@@H]1CN(C)C(=O)OCc1ccccc1,-4.31% (inactive)
19,O=C(CNC(=O)c1ccccc1)NCC(=O)OCc1ccc(Cl)cc1,-2.62% (inactive)
20,COc1ccc(Cn2c(=O)oc3ccccc32)cc1,-4.8% (inactive)
21,COc1cc(NC(=O)C2=C(C)OCCS2)c(Cl)cc1C(=O)NCCCN1CCCC(C)C1 (stereo not drawn),-6.54% (inactive)
22,CC(=O)NC(Cc1ccc(F)c(F)c1)C(=O)NC1CCN(C(=O)c2ccc(C)cc2)CC1 (stereo not drawn),-1.79% (inactive)
23,O=C(c1cccs1)N1C[C@H](n2cc(C3CC3)nn2)[C@@H](O)C[C@@H]1c1ccccc1,5.94% (inactive)
